Laboratory results: PubChem BioAssay
Activity calls are given as the source filed them. Unless noted, the rule behind the calls is not given here.

Columns and labels:
[1] = A549 cell viability effects, profiling panel, calcein-AM fluorescence, 48 h, basal (AID 1162); conditions: higher = more signal; note: test concentration not given here
[2] = adipocyte viability effects, profiling panel, cell-based, 3T3-L1 adipocytes, calcein-AM fluorescence, 48 h, basal (AID 1163); conditions: 3T3-L1 adipocytes viability, higher = more signal; note: test concentration not given here
[3] = HepG2 cell viability effects, profiling panel, calcein-AM fluorescence, 48 h, basal (AID 1164); conditions: higher = more signal; note: test concentration not given here
[4] = MM1S cell viability effects, profiling panel, calcein-AM fluorescence, 48 h, basal (AID 1165); conditions: higher = more signal;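 note: viability of MM1S multiple myeloma cells under basal unstimulated conditions; test concentration not given here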
[5] = basal RPMI8226 viability, no added stimulus, profiling panel, cell-based, calcein-AM fluorescence, 48 h, PK04 Diversity Set (AID 1166); conditions: RPMI8226 myeloma viability, higher = more signal;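 note: cells grown under basal conditions without added stimulus; test concentration not given here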
[6] = basal HepG2 mitochondrial membrane potential changes, profiling panel, cell-based, JC-1 fluorescence, 24 h, 100 nL compound (AID 1167); conditions: higher = more signal; note: test concentration not given here
[7] = basal 3T3-L1 adipocyte mitochondrial potential changes, profiling panel, cell-based, JC-1 fluorescence, 3T3-L1 adipocytes, 24 h, 100 nL compound (AID 1168); conditions: JC-1 mitochondrial fluorescence, higher = more signal, called active from +8 up or from −8 down; note: test concentration not given here
[8] = basal RPMI8226 mitochondrial membrane potential changes, profiling panel, cell-based, JC-1 fluorescence, 24 h, 100 nL compound (AID 1169); conditions: RPMI8226 myeloma, JC-1 mitochondrial potential fluorescence, higher = more signal; note: test concentration not given here
[9] = basal MM1S mitochondrial membrane potential changes, profiling panel, cell-based, JC-1 fluorescence, 24 h, 100 nL compound (AID 1170); conditions: higher = more signal; note: test concentration not given here
[10] = A549 lung cancer cell viability effects, profiling panel, resazurin fluorescence, 24 h, PK04 Diversity Set (AID 1171); conditions: higher = more signal, called active from +8 up or from −8 down; note: test concentration not given here
[11] = HepG2 liver cancer cell viability effects, profiling panel, resazurin fluorescence, 24 h, PK04 Diversity Set (AID 1172); conditions: higher = more signal; note: test concentration not given here
[12] = basal S. cerevisiae growth modulation, no modifier, primary screen, OD600, strain BY4716, 24 h, basal condition (AID 1173); conditions: OD600, 24 h, higher = more signal, called active from +8 up or from −8 down
[13] = MM1S myeloma cell viability, profiling panel, resazurin fluorescence, basal, 24 h, PK04 Diversity Set (AID 1174); conditions: higher = more signal, called active from +8 up or from −8 down;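 note: MM1S multiple myeloma cell line; test concentration not given here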
[14] = target: Dihydroorotate dehydrogenase (quinone), mitochondrial (Plasmodium falciparum (isolate 3D7)) (UniProt Q08210); assay: PfDHODH enzyme inhibitors, primary screen, biochemical, C-terminal His tag, absorbance 600 nm (AID 1175); conditions: DCIP absorbance 600 nm, higher = more signal, called active from +8 up or from −8 down;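 note: recombinant parasite enzyme with a five histidine tag at its C terminus; test concentration not given here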
Chain of Dihydroorotate dehydrogenase (quinone), mitochondrial (Plasmodium falciparum (isolate 3D7)) (Q08210 whole entry, looked up): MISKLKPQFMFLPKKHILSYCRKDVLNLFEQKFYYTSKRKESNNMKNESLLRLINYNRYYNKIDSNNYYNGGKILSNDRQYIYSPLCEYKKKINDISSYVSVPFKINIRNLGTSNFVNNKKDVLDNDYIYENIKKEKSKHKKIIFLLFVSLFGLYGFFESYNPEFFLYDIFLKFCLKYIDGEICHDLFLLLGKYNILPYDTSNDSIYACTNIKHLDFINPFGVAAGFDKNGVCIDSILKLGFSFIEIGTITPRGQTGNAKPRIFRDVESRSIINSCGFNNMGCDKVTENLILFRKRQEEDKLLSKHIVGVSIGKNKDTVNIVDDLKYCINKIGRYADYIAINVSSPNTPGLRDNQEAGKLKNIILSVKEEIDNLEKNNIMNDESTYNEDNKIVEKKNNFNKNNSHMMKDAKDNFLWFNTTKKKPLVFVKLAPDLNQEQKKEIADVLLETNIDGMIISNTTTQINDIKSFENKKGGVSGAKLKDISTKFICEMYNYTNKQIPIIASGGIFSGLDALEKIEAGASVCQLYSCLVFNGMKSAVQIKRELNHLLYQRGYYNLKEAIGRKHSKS

[15] = P. aeruginosa biofilm formation inhibitors, primary screen, strain PAO1, LB-PBS medium, absorbance 600 nm (AID 1176); note: test concentration not given here; conditions: P. aeruginosa PAO1 growth/biofilm, A600, 12 h; higher = more signal
[16] = S. cerevisiae RM11-1a growth modifiers, primary screen, strain RM11-1a, OD600, basal, 24 h (AID 1177); conditions: OD600, 24 h, higher = more signal, called active from +8 up or from −8 down;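 note: cultures grown under basal conditions with no added stressor; test concentration not given here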
[17] = E. coli acrAB mutant growth effects, primary screen, E. coli filamentation inducers, strain DRC39, OD650, 24 h (AID 1178); conditions: higher = more signal, called active from +8 up or from −8 down;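 note: growth measured as culture turbidity by optical density at 650 nm; test concentration not given here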
[18] = E. coli acrAB mutant growth effects, primary screen, E. coli filamentation inducers, strain DRC39, OD650, 48 h (AID 1179);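 note: screen aims at cell division blockers that make cells filament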; conditions: E. coli DRC39 delta-acrAB growth, higher = more signal, called active from +8 up or from −8 down
[19] = RPMI8226 myeloma cell viability, profiling panel, resazurin fluorescence, basal, 24 h, PK04 Diversity Set (AID 1180); conditions: higher = more signal;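 note: RPMI8826 multiple myeloma cell line at 5000 cells per well; test concentration not given here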
[20] = target: E3 ubiquitin-protein ligase XIAP (Homo sapiens) (UniProt P98170); assay: XIAP binders, primary screen, biophysical, small-molecule microarray, fluorescence 635 nm (AID 1181); conditions: small-molecule microarray binding, higher = more signal;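 note: score merges 667 nm emission and signal to noise over triplicate slides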
Chain of E3 ubiquitin-protein ligase XIAP (Homo sapiens) (P98170 whole entry, looked up): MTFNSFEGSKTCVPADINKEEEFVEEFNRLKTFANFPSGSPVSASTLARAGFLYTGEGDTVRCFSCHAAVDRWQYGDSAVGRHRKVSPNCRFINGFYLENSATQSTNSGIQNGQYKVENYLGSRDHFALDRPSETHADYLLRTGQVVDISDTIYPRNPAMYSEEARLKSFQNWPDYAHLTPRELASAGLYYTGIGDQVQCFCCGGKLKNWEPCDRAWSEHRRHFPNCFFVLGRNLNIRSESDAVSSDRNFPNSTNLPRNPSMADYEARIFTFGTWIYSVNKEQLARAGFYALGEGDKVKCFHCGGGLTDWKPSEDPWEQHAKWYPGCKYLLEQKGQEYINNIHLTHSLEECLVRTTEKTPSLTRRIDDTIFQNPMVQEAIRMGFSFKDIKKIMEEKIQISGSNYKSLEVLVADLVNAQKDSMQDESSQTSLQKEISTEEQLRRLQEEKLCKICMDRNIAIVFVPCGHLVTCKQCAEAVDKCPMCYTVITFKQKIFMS

COC(=O)CCCCCCC(=O)Nc1ccc(NC(=O)CCCC[P+](c2ccccc2)(c2ccccc2)c2ccccc2)cc1
z-score [1]: -0.0008
z-score [2]: -0.297
z-score [3]: 0.67
z-score [4]: 0.134
z-score [5]: -0.268
z-score [6]: 1.58
z-score [7]: 1.03 (inactive)
z-score [8]: -0.176
z-score [9]: -1.46
z-score [10]: 1.1 (inactive)
z-score [11]: 1.45
z-score [12]: -1.95 (inactive)
z-score [13]: 0.687 (inactive)
composite z-score [14]: -1.77 (inactive)
z-score [15]: -1.01 (inactive)
z-score [16]: 1.68 (inactive)
z-score [17]: -17.1 (active)
z-score [18]: -5.78 (inactive)
z-score [19]: 0.347
composite z-score [20]: -0.127

C=C(/C(=C/C[C@H](OC(C)=O)c1cccc(OCCO)c1)c1cnc2ccccc2c1)C(C)C
z-score [1]: 0.336
z-score [2]: 0.811
z-score [3]: 0.0181
z-score [4]: -0.861
z-score [5]: 0.0738
z-score [6]: 1.28
z-score [7]: 0.224 (inactive)
z-score [8]: 0.649
z-score [9]: -0.105
z-score [10]: 0.236 (inactive)
z-score [11]: -0.196
z-score [12]: 0.644 (inactive)
z-score [13]: -0.0992 (inactive)
composite z-score [14]: -5.52 (inactive)
z-score [15]: -0.0099 (inactive)
z-score [16]: 1.51 (inactive)
z-score [17]: 0.636 (inactive)
z-score [18]: 0.363 (inactive)
z-score [19]: 0.573
composite z-score [20]: -0.0773

C=CCOC(=O)[C@H]1[C@@H]2C(=O)O[C@@H](c3ccccc3)[C@@H](c3ccccc3)N2[C@@H](c2ccc(OCCOC(=O)[C@@H]3C[C@@H]4C(=O)N5CCC[C@H]5C(=O)N4[C@@H]3c3ccc(O)cc3)cc2)[C@]12C(=O)Nc1ccc(I)cc12
z-score [1]: -0.455
z-score [2]: 0.276
z-score [3]: 0.018
z-score [4]: 0.0967
z-score [5]: -0.0749
z-score [6]: -1.24
z-score [7]: 0.88 (inactive)
z-score [8]: -0.655
z-score [9]: -1.37
z-score [10]: -0.273 (inactive)
z-score [11]: -0.384
z-score [12]: 1.04 (inactive)
z-score [13]: -0.996 (inactive)
composite z-score [14]: -1.13 (inactive)
z-score [15]: 3.91 (inactive)
z-score [16]: 1.08 (inactive)
z-score [17]: -0.102 (inactive)
z-score [18]: 0.0802 (inactive)
z-score [19]: -0.686
composite z-score [20]: -0.083

CC(C)C[C@@H]1NC(=O)[C@@H]2C[C@H](C(=O)NCCCCCN)[C@H](c3ccc(O)cc3)N2C1=O
z-score [1]: 0.0318
z-score [2]: 0.484
z-score [3]: -0.354
z-score [4]: -0.0387
z-score [5]: 0.286
z-score [6]: -0.502
z-score [7]: -0.259 (inactive)
z-score [8]: 0.7
z-score [9]: 0.698
z-score [10]: -0.676 (inactive)
z-score [11]: -1.3
z-score [12]: 0.732 (inactive)
z-score [13]: -0.205 (inactive)
composite z-score [14]: 0.582 (inactive)
z-score [15]: -0.226 (inactive)
z-score [16]: 1.04 (inactive)
z-score [17]: -0.496 (inactive)
z-score [18]: -0.728 (inactive)
z-score [19]: -0.354
composite z-score [20]: 0.0015
